PAX8 reporter – PAX8 transcriptional activity inhibition | inhibition, % at 12.6 µM | RMG-I TPO-luciferase reporter, SteadyGlo, 24 h | AID 652154 | hit rate 1.2% among 360,000;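 active means mean replicate inhibition at least 60% with every replicate also reaching 60%; inconclusive means only one of the two criteria is met; inactive means mean below 60% and not all replicates reaching 60%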;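 further: luciferase light reporting Pax8 driven TPO promoter activity; plate controls were median of neutral control wells for no effect and mitoxantrone controls for full effect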
NSD2 inh – NSD2 (human) methyltransferase inhibition; O96028; NSD2 peptide methylation, AlphaScreen, 120 min; inhibition, % at 12.5 µM; hit rate 0.54% among 310,000; AID 743445; in the data active means inhibition above about 50%
Target sequence (O96028 whole entry, looked up): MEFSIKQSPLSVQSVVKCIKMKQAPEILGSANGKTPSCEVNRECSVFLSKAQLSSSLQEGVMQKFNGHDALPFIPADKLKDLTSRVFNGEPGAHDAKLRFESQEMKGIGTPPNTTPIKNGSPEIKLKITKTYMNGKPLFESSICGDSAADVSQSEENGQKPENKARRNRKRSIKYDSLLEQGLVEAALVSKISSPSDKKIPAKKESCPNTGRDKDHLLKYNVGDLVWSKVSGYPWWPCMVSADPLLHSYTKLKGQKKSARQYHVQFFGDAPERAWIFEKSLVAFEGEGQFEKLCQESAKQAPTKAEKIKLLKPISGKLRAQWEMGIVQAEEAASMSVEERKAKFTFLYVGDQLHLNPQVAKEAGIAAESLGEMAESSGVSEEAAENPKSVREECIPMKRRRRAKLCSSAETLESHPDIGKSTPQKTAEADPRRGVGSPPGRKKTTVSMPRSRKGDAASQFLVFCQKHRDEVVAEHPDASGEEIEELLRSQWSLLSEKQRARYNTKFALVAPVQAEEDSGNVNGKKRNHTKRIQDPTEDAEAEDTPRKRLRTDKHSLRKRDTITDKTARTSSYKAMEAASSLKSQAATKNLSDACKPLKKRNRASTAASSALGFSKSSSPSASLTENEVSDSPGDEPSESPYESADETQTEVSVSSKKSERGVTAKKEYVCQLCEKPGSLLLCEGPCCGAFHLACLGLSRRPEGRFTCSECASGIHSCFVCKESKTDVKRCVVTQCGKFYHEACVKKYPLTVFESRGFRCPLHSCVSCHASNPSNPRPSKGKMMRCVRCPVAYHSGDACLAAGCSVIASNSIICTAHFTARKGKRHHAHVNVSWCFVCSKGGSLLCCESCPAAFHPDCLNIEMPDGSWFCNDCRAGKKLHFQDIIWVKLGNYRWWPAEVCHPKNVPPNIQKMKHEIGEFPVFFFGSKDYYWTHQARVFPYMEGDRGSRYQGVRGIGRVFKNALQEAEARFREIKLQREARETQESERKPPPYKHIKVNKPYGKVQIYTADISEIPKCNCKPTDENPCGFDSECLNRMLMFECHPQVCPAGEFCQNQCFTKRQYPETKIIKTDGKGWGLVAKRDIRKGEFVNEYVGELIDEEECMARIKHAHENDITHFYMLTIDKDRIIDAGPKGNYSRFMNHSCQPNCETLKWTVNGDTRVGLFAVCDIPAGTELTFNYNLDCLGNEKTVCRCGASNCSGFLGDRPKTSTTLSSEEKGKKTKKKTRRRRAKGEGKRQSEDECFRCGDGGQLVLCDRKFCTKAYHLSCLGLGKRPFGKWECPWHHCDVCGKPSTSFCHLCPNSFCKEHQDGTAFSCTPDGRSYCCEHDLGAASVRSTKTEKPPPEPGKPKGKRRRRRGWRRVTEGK
HIV Env fusion – inhibitors of HIV Env-mediated cell fusion | HeLa-JRFL Env/CEM21 cell fusion, luciferase | inhibition, % at 12.3 µM | hit rate 1.1% among 360,000;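 active means mean replicate inhibition score of at least 50 and every replicate individually at or above 50; inconclusive means only one of the two criteria met; inactive means mean below 50 and not all replicates reaching 50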;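 further: 0% = plate neutral controls and 100% = maraviroc near 300 nM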
Glyco luc inh – N-linked glycosylation inhibition; reporter increase, % at 12.5 µM; AID 588692; D54 ERlucT glycosylation luciferase reporter, 24 h; percent of 100 nM tunicamycin response; hit rate 0.23% among 360,000;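 active means mean luciferase reporter signal, scaled so untreated is 0 and the glycosylation-blocking control 100, at or above a set limit in every replicate; inconclusive means mean reaches the limit but not every replicate does; inactive means mean below the limit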;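 further: luciferase carries N-glycosylation sites so blocking glycosylation raises the light; 0% = median of neutral control wells and 100% = median of 100 nM tunicamycin wells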
EBV LMP1 NFkB – inhibitors of Epstein-Barr LMP1-induced NF-kappaB reporter; LMP1-induced NF-kappaB luciferase reporter cells, luminescence; inhibition, % at 12.5 µM; hit rate 0.69% among 350,000; AID 504558; in the data active means inhibition above about 41%; inconclusive means no clear call, values can overlap the other calls;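 further: 0% = neutral control wells and 100% = reference inhibitor control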
Shn3 inh set2 – inhibitors of Schnurri-3 3'UTR reporter in osteoblasts; Clone20 osteoblast Shn3 3'UTR firefly luciferase, 24 h; inhibition, % at 12.5 µM; hit rate 0.52% among 360,000; AID 588674;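 active means mean inhibition of at least 75% with every replicate also reaching 75%; inconclusive means mean inhibition at least 75% but some replicate below; inactive means mean inhibition below 75%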;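 further: 0% = median of neutral control wells and 100% = pilot-screen positive control compound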
Starred values were filed as active, the others as inactive; [ ] = remark or other dose. This is a sample that favours compounds with a hit; in the whole collection about 2.8% have one here.

Screening CN(C)c1ccc(C(=O)/C=C/c2ccco2)cc1 returned PAX8 reporter -26, NSD2 inh 5, HIV Env fusion -147, Glyco luc inh -11, EBV LMP1 NFkB -28 and Shn3 inh set2 -131.
For COc1ccccc1-c1cn(CC[C@H]2CC[C@H](NS(=O)(=O)c3ccccc3C)[C@H](CO)O2)nn1 the results were PAX8 reporter 10 and HIV Env fusion -2[16.7 µM].
Screening COc1ccc2oc(C)c(C(=O)c3ccc([N+](=O)[O-])cc3)c2c1 returned PAX8 reporter 93*, NSD2 inh 10, Glyco luc inh -2, EBV LMP1 NFkB -2 and Shn3 inh set2 -6.
`Cc1ccc(C(=O)O/N=C(\N)c2ccccc2)c(Cl)c1` gave PAX8 reporter 53, NSD2 inh -7, HIV Env fusion -27, Glyco luc inh -20, EBV LMP1 NFkB 35 and Shn3 inh set2 32.
O=C(Nc1ccc(C(F)(F)F)cc1)Nc1ccc2c(c1)[C@H]1C[C@@H](CC(=O)N3CCc4ccccc4C3)O[C@@H](CO)[C@H]1O2 was read as PAX8 reporter 97* and HIV Env fusion inconclusive.
Screening O=C(Cc1ccccc1)N1CC[C@H]2[C@H](CO)Nc3ccc(C4=CCCCC4)cc3[C@H]21 returned PAX8 reporter 82* and HIV Env fusion 18[16.7 µM].
COc1ccc(S(=O)(=O)Nc2ccc3c(c2)C(=O)N([C@H](C)CO)C[C@@H](C)[C@@H](CN(C)C(=O)Nc2ccccc2)OCCCC[C@@H](C)O3)cc1 was read as PAX8 reporter -19 and HIV Env fusion -4[16.7 µM].
COc1cc2c(cc1NC(=O)COC(=O)C(CCSC)NC(=O)c1ccccc1Cl)oc1ccccc12 (stereo not given) was read as PAX8 reporter 62*, NSD2 inh -5, Glyco luc inh 1, EBV LMP1 NFkB -16 and Shn3 inh set2 -98.
Screening O=c1c2ccccc2c(C=Nc2ccccc2O)c(O)n1-c1nccs1 returned PAX8 reporter -1, NSD2 inh 11, HIV Env fusion -54, Glyco luc inh 1, EBV LMP1 NFkB -1 and Shn3 inh set2 87*.
For CN(C)C(=O)C[C@H]1C[C@@H]2c3cc(NC(=O)NC4CCCCC4)ccc3O[C@@H]2[C@H](CO)O1 the results were PAX8 reporter 0 and HIV Env fusion 75*[16.7 µM].
Screening COCC(=O)N(C)C[C@H]1Oc2ncc(C#CCC3CCCC3)cc2C(=O)N([C@@H](C)CO)C[C@H]1C returned HIV Env fusion -15[16.7 µM].
Screening O=C(NC(=S)N1CCN(c2ccccn2)CC1)c1ccco1 returned PAX8 reporter -4, NSD2 inh -1, HIV Env fusion -15, Glyco luc inh -1, EBV LMP1 NFkB 54* and Shn3 inh set2 -10.
`C[C@H]1CN([C@@H](C)CO)C(=O)Cc2cc(NC(=O)Nc3ccc4c(c3)OCO4)ccc2O[C@@H]1CN(C)CC1CC1` gave PAX8 reporter -13 and HIV Env fusion 14[16.7 µM].
`C[C@@H]1CN([C@H](C)CO)C(=O)c2cc(NS(=O)(=O)c3ccc(F)cc3)ccc2O[C@@H](C)CCCCO[C@@H]1CN(C)Cc1ccccc1` gave PAX8 reporter 106* and HIV Env fusion 4[16.7 µM].
CCNC(=O)Nc1ccc2c(c1)C(=O)N(C)[C@H]1CC[C@H](CC(=O)NCCOC)O[C@H]1CO2 was read as PAX8 reporter 8 and HIV Env fusion 12[16.7 µM].
`COc1ccc(OC)c(S(=O)(=O)NC(C)CCc2ccccc2)c1` (stereo not given) gave PAX8 reporter 8, NSD2 inh -1, HIV Env fusion 14, Glyco luc inh -2, EBV LMP1 NFkB 51* and Shn3 inh set2 -33.
Cc1cccc(N2CCN(C(=O)Cn3nc(Cc4ccncc4)c4ccccc4c3=O)CC2)c1C was read as PAX8 reporter 0, HIV Env fusion 21, Glyco luc inh 4, EBV LMP1 NFkB 91* and Shn3 inh set2 5.
C[C@H](CO)N1C[C@H](C)[C@@H](CN(C)S(=O)(=O)c2ccc(Cl)cc2)Oc2ccc(NS(C)(=O)=O)cc2C1=O was read as HIV Env fusion 7[16.7 µM].
C/C=C/c1ccc([C@@H]2[C@@H](CO)N3CCCCN(S(=O)(=O)c4cccc(C)c4)C[C@@H]23)cc1 was read as PAX8 reporter 0.
Screening COc1ccc(S(=O)(=O)Nc2cccc3c2O[C@H](CN(C)Cc2ccncc2)[C@H](C)CN([C@H](C)CO)C3=O)cc1 returned PAX8 reporter -3.
COc1ccccc1C(=O)Nc1ccc2c(c1)C(=O)N(C)C[C@H](OC)[C@@H](C)CN[C@@H](C)CO2 was read as PAX8 reporter -2 and HIV Env fusion 11[16.7 µM].
`O=[N+]([O-])c1ccccc1S(=O)(=O)Oc1ccccc1/C=N/n1cnnc1` gave PAX8 reporter 98*, NSD2 inh 2, Glyco luc inh -1, EBV LMP1 NFkB -7 and Shn3 inh set2 -8.
For CCCC(=O)Nc1ccc2c(c1)C(=O)N(C)C[C@H](OC)[C@@H](C)CN(CCC(F)(F)F)[C@H](C)CO2 the results were PAX8 reporter -10 and HIV Env fusion 19[16.7 µM].
For C[C@@H]1CN([C@H](C)CO)C(=O)c2cc(-c3cncnc3)cnc2O[C@H]1CN(C)C(=O)Cc1ccccc1 the results were PAX8 reporter -4 and HIV Env fusion -13[16.7 µM].
For CS(=O)(=O)N1CC2(C1)[C@H](c1ccccc1)[C@H](CO)N2Cc1ccccn1 the results were PAX8 reporter -4.
For COc1ccc([C@@H]2[C@@H]3C(=O)N(C(C)(C)C)C(=O)[C@@H]3[C@]3(CC(C)C)C(=O)N(c4cccc(Br)c4)C(=O)N23)cc1 the results were PAX8 reporter 11, HIV Env fusion 90*, Glyco luc inh -3, EBV LMP1 NFkB -1 and Shn3 inh set2 -3.
`O=C(C[C@H]1C[C@H]2c3cc(NC(=O)NC4CCCC4)ccc3O[C@H]2[C@@H](CO)O1)NC1CCCCC1` gave PAX8 reporter 3 and HIV Env fusion 84*[16.7 µM].

Screens as filed in PubChem BioAssay.
